Inconclusive results are not listed. Values without a mark were called inactive. Calls follow the shape of the dose curve; as a rule, active = well fitted cell-killing curve with a large enough effect; inconclusive = small, poorly fitted or top-dose-only effect, or effect the other way; inactive = flat fitted curve, though single readings scatter.
test system: Tov112D; test: Primary qHTS to identify gynecologic anti-cancer compounds using libraries of approved drugs and bioactive compounds (AID 1345084); conditions: Gynecologic cancer cell panel viability, ATPlite luminescence, 48 h; series mostly up to 57.5 µM; activity change, negative = cytotoxicity: at the top concentration; also: nearly all actives have a fitted effect of over 55% in size
Method in brief: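 Cell viability after 48 h drug treatment, ATPlite luminescence readout; five doses.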
% is scaled to controls: 0 for no effect and ±100 for the full control effect.

Point of comparison: `CC(C)CNCc1ccc(-c2ccccc2S(=O)(=O)N2CCCC2)cc1`, “activity change, negative = cytotoxicity” value -0.578%. Against it:
- Nc1nc2c(c(N3CCNCC3)n1)CCC1=C2[C@@H]2CCCC[C@@H]2O1 — lower, -1.2%
- N[C@H]1Cc2ccccc2N(O)C1=O — higher, 5.75%
- CC(C)(C)NS(=O)(=O)c1cncc(-c2cc(F)c3nc(N)nn3c2)c1 — higher, 5.63%

Point of comparison: `C[C@@H]1CCC2C(C)(C)[C@H](O)CC[C@]2(C)[C@@]12Cc1c(O)cc3c(c1O2)CN([C@@H](CCC(=O)O)C(=O)O)C3=O` (stereo not given in full), “activity change, negative = cytotoxicity” value 2.88% [at 25.3 µM]. Against it:
- CC1(C)CC[C@]2(C(=O)O)CC[C@]3(C)C(=CCC4[C@@]5(C)CC[C@H](O[C@@H]6O[C@H](C(=O)O)[C@@H](O[C@@H]7OC[C@@H](O)[C@H](O)[C@H]7O)[C@H](O)[C@H]6O)C(C)(C)C5CC[C@]43C)C2C1O (stereo not given in full) — higher, 13.7% [at 25.3 µM]
- C/C=C/C=C/C(O)=C1\C(O)=C(C)C(=O)[C@@]2(C)OC(=O)[C@@](C)(NC(=O)/C=C/C(=O)O)[C@@H]12 — lower, -8.28% [at 25.3 µM]
- C/C=C/C=C/C(O)=C1\C(=O)[C@]2(C)C3C(C(=O)CC/C=C/C)=C(O)C4(C)C1[C@]1(C)O[C@@]4(O)[C@@]3(C)O[C@@]12O — lower, -6.8% [at 25.3 µM]

`C=C1CCC2C(C)(C)C(O)CCC2(C)C1CCC(C)CCOC(C)=O` (stereo not given) was tested, and the “activity change, negative = cytotoxicity” value was 0% [at 38.5 µM].

In the case of `C[C@@H]1O[C@@H](O[C@H]2[C@H](OC(=O)[C@]34CCC(C)(C)C[C@H]3C3=CCC5[C@@]6(C)C[C@H](O)[C@H](O[C@@H]7O[C@H](CO)[C@@H](O)[C@H](O)[C@H]7O)[C@@](C)(CO)C6[C@H](O)C[C@@]5(C)[C@]3(C)CC4)OC[C@H](O)[C@@H]2O)[C@H](O)[C@H](O)[C@H]1O[C@@H]1OC[C@@H](O)[C@H](O[C@@H]2OC[C@](O)(CO)[C@H]2O)[C@H]1O` (stereo not given in full), the activity change, negative = cytotoxicity is reported as 7.29% [at 6.55 µM].

Reference: PubChem BioAssay (NCATS)
